# Source: PubChem BioAssay AID1345085 (National Center for Advancing Translational Sciences (NCATS), 2018)
# Records with an inconclusive call do not appear. Unmarked numbers belong to inactive results. Calls of active or inactive are those of the source. Calls come from the whole dose curve; as a rule, active = well fitted cell-killing curve with a large enough effect; inconclusive = small, poorly fitted or top-dose-only effect, or effect the other way; inactive = no such curve, though single readings can be large or run the other way. *1 amine or outer side, *2 acyl side, *3 side chain or, on linkers, in order; H or OH if unused. Where a SMILES comes first, the peptide text is derived from it. Bridges are numbered along the chain shown (N, C = ends). Roman numbers before positions name the chains, in order. [ ]: non-standard residue; d: D form. Actinocin(9to1) = Cc1c2oc3c(C)ccc(C(=O)[*:1])c3nc-2c(C(=O)[*:2])c(N)c1=O; NMeV = CN[C@H](C(=O)O)C(C)C; Sar = CNCC(=O)O
# System: C33A
# Assay: Confirmatory qHTS for gynecologic anti-cancer compounds from libraries of approved drugs and bioactive compounds; note: nearly all actives have a fitted effect of over 55% in size
# Conditions: gynecologic cancer cell panel viability, ATPlite luminescence, 48 h; series mostly up to 57.6 µM
# In short: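 Viability is measured as ATP-dependent luciferase light using ATPlite, read 15 min after reagent addition at room temperature. Compounds, in DMSO, span 57.5 uM down to 0.977 nM over 11 threefold steps for 48 h.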
# % is set by controls: 0 for no effect and ±100 for the full control effect; potency is the fitted concentration of half-maximal effect.
SMILES,Potency,"activity change, negative = viability loss"
Cc1cc(C2CCCCC2)n(O)c(=O)c1,7.03 µM (active),
"Cc1c2oc3c(C)ccc(C(=O)N[C@@H]4C(=O)N[C@H](C(C)C)C(=O)N5CCC[C@H]5C(=O)N(C)CC(=O)N(C)[C@@H](C(C)C)C(=O)O[C@@H]4C)c3nc-2c(C(=O)N[C@@H]2C(=O)N[C@H](C(C)C)C(=O)N3CCC[C@H]3C(=O)N(C)CC(=O)N(C)[C@@H](C(C)C)C(=O)O[C@@H]2C)c(N)c1=O (I: T[dV]P[Sar][NMeV] / II: T[dV]P[Sar][NMeV]; ester I:1-I:C, II:1-II:C; linker I:N-II:N via Actinocin(9to1))",0.385 µM (active),
CCOc1cc2ncc(C#N)c(Nc3ccc(F)c(Cl)c3)c2cc1NC(=O)/C=C/CN(C)C,8.63 µM (active),
CN(C)c1ccc(-c2nc3ncc(Cl)c(N4CCN(CC(=O)Nc5nccs5)CC4)c3[nH]2)cc1,inactive,
Oc1cn2c(n1)Nc1ccc(Cl)c(Cl)c1C2,inactive,
CCCCc1oc2ccc(NS(C)(=O)=O)cc2c1C(=O)c1ccc(OCCCN(CCCC)CCCC)cc1,27.3 µM (active),
OC[C@H]1O[C@@H](n2cnc3c(=S)nc[nH]c32)[C@H](O)[C@@H]1O,10.9 µM (active),
CCN(CC)CCOc1ccc(/C(=C(\Cl)c2ccccc2)c2ccccc2)cc1,79.4 µM (active),
Cc1csc(NC(=O)c2sc3nc4c(c(C(F)(F)F)c3c2N)CCC4)n1,1.93 µM (active),
COc1cc(F)c(F)c(Nc2ccc(I)cc2F)c1NS(=O)(=O)C1(CC(O)CO)CC1 (stereo not drawn),inactive,
CC(Oc1cc(-n2cnc3ccc(CN4CCN(C)CC4)cc32)sc1C(N)=O)c1ccccc1C(F)(F)F (stereo not drawn),5.44 µM (active),
Cc1nc(N)nc(N)c1-c1ccc(Cl)c(Cl)c1,0.172 µM (active),
Cc1ccccc1C(OCCN(C)C)c1ccccc1 (stereo not drawn),inactive,
CNC(=O)c1nn(C)c2c1C(C)(C)Cc1cnc(Nc3ccc(N4CCN(C)CC4)cc3)nc1-2,inactive,
Nc1cccc(-c2cc3c(Oc4cccc(O)c4)ncnc3[nH]2)c1,inactive,
O=C(CCCCCCNC(=O)c1cnc(N(c2ccccc2)c2ccccc2)nc1)NO,10.9 µM (active),
Cc1ccc(C(=O)N(CCCN)C(c2nc3cc(Cl)ccc3c(=O)n2Cc2ccccc2)C(C)C)cc1 (stereo not drawn),0.485 µM (active),

SMILES,Potency,"activity change, negative = viability loss"
CN1CCN(c2cccc(Nc3nc4c(-c5ccc(S(C)(=O)=O)cc5)cccn4n3)c2)CC1,inactive,
Fc1cc(-c2cccc3ncc(-c4cnn(C5CCNCC5)c4)nc23)cc(F)c1CN1CCOCC1,24.3 µM (active),
FC(F)(F)c1ccc(/C=C/c2nc(COc3ccc(CCCCn4ccnn4)cc3)co2)cc1,inactive,
Nc1ccccc1NC(=O)c1ccc(CNc2nccc(-c3cccnc3)n2)cc1,3.06 µM (active),
CC(C)C[C@H](NC(=O)[C@@H](NC(=O)c1cccc(-c2ccccc2)n1)[C@@H](C)O)B(O)O,0.385 µM (active),
CC(C)Oc1ccc(C(=O)NC(CNC(=O)CN(C)C)Cc2ccc(-c3cn4cccc(C(C)O)c4n3)cc2)cc1Cl (stereo not drawn),inactive,
Cc1ccc(C(=O)Nc2ccc(CN3CCN(C)CC3)c(C(F)(F)F)c2)cc1C#Cc1cnc2cccnn12,19.3 µM (active),
O=C(NCC(O)CO)c1ccncc1Nc1ccc(I)cc1F (stereo not drawn),inactive,
CNCc1ccc(-c2[nH]c3cc(F)cc4c3c2CCNC4=O)cc1,inactive,
CN1CCN(Cc2ccc(NC(=O)Nc3ccc(Oc4cc(NC(=O)C5CC5)ncn4)cc3)cc2C(F)(F)F)CC1,7.69 µM (active),
C[C@]12CCC(=O)C=C1[C@@H]1C[C@@H]1[C@H]1[C@@H]3[C@@H]4C[C@@H]4[C@@]4(CCC(=O)O4)[C@@]3(C)CC[C@@H]12,inactive,
CN(C)C1CCN(C(=O)c2ccc(NC(=O)Nc3nc(N4CCOCC4)nc(N4CCOCC4)n3)cc2)CC1,0.172 µM (active),
CCN(CC)CCCC(C)Nc1ccnc2cc(Cl)ccc12 (stereo not drawn),inactive,
Cc1cnc(CNC(=O)c2c(=O)c3ccc(N4CCCN(C)CC4)nc3n3c2sc2ccccc23)cn1,,-18.8% [at 10.7 µM]
O=C(O)C1(Cc2cccc(Nc3nccs3)n2)CCC(Oc2cccc(Cl)c2F)CC1 (stereo not drawn),inactive,
CC(=O)NCC(=O)N1C2CCC1c1cc(Nc3ncc(C(F)(F)F)c(NC4CCC4)n3)ccc12 (stereo not drawn),inactive,
